# Assay results reported in the supplement of paper PMC6555819.
# Columns and labels:
# Assay in all cases: PBM binding z-score (relative to random genomic background probes); higher = stronger binding; sequences stand for … in GC…GCGATTGACAGCGTAGAATGAAGG
# [1] = tested on: RARb homodimer (NR concentration 270 nM)
# In short: (§1)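 Custom Agilent 4×180K protein-binding microarrays carried double-stranded probes, each with a 34-nt variable region. These regions held direct-repeat seeds, single-nucleotide variants, half-site ablations and random human genomic background sequences. Ligand-free nuclear receptor dimers were incubated on the arrays for 1 h, antibodies against each partner (one per run) detected binding, and scanned fluorescence was regression-normalized. Binding z-scores take the random background probes as reference.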
# [2] = tested on: RARg:RXRa (NR concentration 270 nM, RXRa partner concentration 90 nM)
# In short: as §1
# [3] = tested on: RARg homodimer (NR concentration 270 nM)
# In short: as §1
# [4] = tested on: RXRa DBDmut IVT, anti-RXR (DBD mutation: RXRa K156A/R161A, NR concentration 90 nM)
# In short: as §1
# [5] = tested on: RXRa homodimer (NR concentration 180 nM)
# In short: as §1
# [6] = tested on: THRa:RXRa (NR concentration 90 nM, RXRa partner concentration 90 nM)
# In short: as §1
# [7] = tested on: THRa homodimer (NR concentration 90 nM)
# In short: as §1
# [8] = tested on: VDR homodimer (NR concentration 270 nM)
# In short: as §1
Sequence,PBM binding z-score [1],PBM binding z-score [2],PBM binding z-score [3],PBM binding z-score [4],PBM binding z-score [5],PBM binding z-score [6],PBM binding z-score [7],PBM binding z-score [8]
TTGCCAAGGTGAGCTGAGGTCGTTGATCCAACTC,1.42,1.02,0.784,-0.052,0.78,4.62,2.03,1.75
ATCTCTATGTAAAAGTTCAGTGAATCCCGAGGAT,2.26,1.61,1.8,1.05,1.11,0.505,0.00559,1.6
TCTAGTTGGTTAAAGGTCACACACTCGAAATGCG,5.19,6.13,5.53,2.21,6.72,4.02,2.69,2.78
TCAAATAGGTAAACAGGTGAAAGTCCGTAAGTTA,0.737,0.645,0.221,1.46,1.15,0.783,0.141,0.236
CGTCCAAGGTCATAGGAGGTTAGTGAAGACAGAT,4.27,5.73,5.72,3.76,5.53,4.76,3.13,2.99
ACTAGTTGGTCAGCTAAGGTCACACACAATTCGG,4.54,4.33,4.53,1.25,4.2,5.21,5.38,2.63
ATATGTAGCTTACATCCGGGTCATTCAGGCTATG,1.78,1.48,1.02,0.735,1.9,2.87,2.3,2.18
GCTAGCAGGCCATTTGGGTCACTCACTGACGGGC,1.96,0.722,1.04,0.199,0.604,1.73,0.972,0.0479
CGTCCAAGGTCAGTAGGTCAGTGAAAGCGACGTG,4.74,5.95,6.1,2.72,4.05,3.35,1.74,1.94
CGTCCAAGGTCTAAGGTCAGTGAAGAGATGACGG,3.66,3.47,4.02,1.14,3.1,3.65,3.24,1.1
ATCTCTAGGTAAGACTCTGTTCAGTGAAGAACGC,0.515,-0.0818,0.134,0.365,0.0121,0.57,0.576,-0.00157
CGAACTAGGTCACAGAGGTCAAAGTCCGTGCGTA,5.38,7.57,7.52,3.54,8.15,4.58,2.83,6.98
TCTTGTAGATCAAGCAGGGTAAGAAAGCCTGAGT,-0.297,-0.27,-0.38,0.436,-0.147,1.2,-0.451,0.209
CCTACTGGGCCATAGGTCATTGATTCCAATGCTC,2.63,2.89,1.95,0.122,2.63,1.61,0.173,0.271
ATATGTAGGTTATCGGGTCAGTCAGTTTGCGCAT,2.84,2.76,2.42,1.01,2.44,2.68,2.08,2.46
GCGACTGGGGCCAAGCAGGTTACCATAAGGTTGG,1.2,0.615,0.586,-0.252,0.329,1.3,0.0537,0.051
CAAACTAGGTCACAGAGGTCTAAGTCCGTGCGTA,3.5,4.44,4.87,1.85,3.76,3.54,1.82,1.87
CCGCCTGGGGCAAAGGTTACCATACTCAGTACGA,2.28,3.48,1.78,-0.0654,3.55,2.05,0.443,0.257
AAGACAGGGTCATCGTAGGCCAGAGTACGCACAG,3.6,5.67,5.54,3.14,6.69,4.37,1.12,3.34

Sequence,PBM binding z-score [1],PBM binding z-score [2],PBM binding z-score [3],PBM binding z-score [4],PBM binding z-score [5],PBM binding z-score [6],PBM binding z-score [7],PBM binding z-score [8]
TCTTGTAGATCAACAGGAGGATAAGAAAGATCGA,-0.517,0.227,0.396,0.36,0.432,0.177,-0.392,-0.362
CCGACTGGGGCAAAGGTTACAATACTCAGTACGA,2.22,3.61,2.01,0.382,4.11,1.8,-0.161,0.239
CCTACTGGGCCATTCAGAGTTCATTGATCATATG,2.64,2.54,1.23,2.26,1.28,1.12,0.0171,5.74
TCTTGTAGATCTGCAGGTTAAGAAAGCTGGCCAA,0.11,-0.162,-0.524,0.681,0.267,0.319,-0.531,-0.245
CGAACTAGGACAGAACAGGACAGTGAAGGATGAT,0.214,0.299,0.538,-0.164,0.23,0.492,-0.221,-0.157
GTACCAAGGTGAATAGGTCATTGATGAGTAGGCG,3.98,4.79,3.34,-0.0633,3.5,2.82,0.757,0.849
GCTTGTAGACCAAGGTTAAGAAAGACTAAGCTAA,0.241,0.214,0.239,-0.149,0.485,0.969,-0.368,-0.0799
CGAACTAGGTCAAGGACACTGAATCTCCGCACGC,3.08,3.94,4.67,1.55,2.66,3.49,3.04,0.782
CAGCCTAGGTCAGGGCCAGAATAGGAGGAACGTT,2.24,2.81,3.54,-0.145,1.6,1.84,0.0772,-0.324
ATATGAAGGTTAAGGGTCATTCAGGTTGGTTCGC,4.38,5.3,3.81,2.14,7.12,3.95,1.5,4.67
CAGCCTAGGTCAGGGCCAGTATAGGAGGAACGTT,2.58,3.08,3.8,-0.416,1.54,2.11,0.526,-0.18
CCGAGTAGGTTATGCGGCATTCAGGCAACGGTGA,0.275,0.0373,-0.0255,-0.0566,0.274,-0.034,0.263,-0.167
TTGAGTAGGTTACCAATGGGGCATTCAGCTTTCT,1.02,1.46,0.739,0.192,0.569,0.168,-0.426,0.0569
TCTTGTAGATCACAGGTTAAGAAAGCCGAAGCCT,0.0208,0.222,0.135,0.557,0.811,0.341,-0.442,-0.219
CCGACTGGGGCAAGGTTACCAGAACGCACAGCCA,1.39,1.01,1.27,-0.418,1.07,1.06,-0.142,-0.475
CGTCCCAGGTCAGCAGGTCAGTGAAAGCGACGTG,3.99,4.83,4.51,0.368,3.25,3.56,2.19,0.573
CCTATTAGTTGAACATAAGGGCAACCGAAGCTCG,1.97,1.48,1.14,0.521,0.64,2.06,1.04,0.571
ACTATTAGTTGAGACGAGGGCAACGGATAGGTTG,0.993,0.638,0.908,0.374,0.585,2.53,0.137,0.875
GCGACTGGGGCATCATCAGGTTACCATAACTTAA,1.15,0.589,0.679,0.291,0.302,2.31,1.31,0.0657

Sequence,PBM binding z-score [1],PBM binding z-score [2],PBM binding z-score [3],PBM binding z-score [4],PBM binding z-score [5],PBM binding z-score [6],PBM binding z-score [7],PBM binding z-score [8]
CCTAGTTGGTCAGGAGGTCACACACCGGATATGA,4.56,5.11,4.78,0.706,4.83,3.61,2.6,2.82
TCATATAGGTAAATGCTAGGTGAAAATCCGATCT,0.208,0.578,0.633,1.54,0.795,1.24,0.427,0.374
ACAGACAGGTGATGGAGGTAACTCAGGCTATCAT,0.431,0.0912,0.339,-0.505,0.156,1.05,0.503,-0.164
CCTTACGGGTCACGAGGTGATAGCACGACGAGCG,3.52,5.58,5.46,1.66,6.44,3.48,0.888,1.15
GCAGACAGGTGATACGCAGGTAACTCAGGGTGGC,-0.38,-0.066,-0.0165,-0.589,0.293,0.561,-0.509,-0.5
ATCGAAGGGTCGTGAGGTGAGTATACAGAAAGGC,2.09,3.05,2.55,0.87,3.4,2.84,1.51,0.783
ACAGACAGGTGATGAAGGTAACTCACGCTATCAT,0.275,0.28,0.546,-0.0205,0.483,0.491,-0.113,0.0793
GATACAGGGTCAGCGAGAGGCCAGAGTATGGAAA,3.12,6.57,4.48,1.31,4.6,3.3,0.369,0.864
CCGACTGGGGCATAAGGTTATCATAAGCCAGCCC,1.53,1.8,0.973,-0.174,1.14,1.78,0.629,0.13
AACTCTAGGTAACAAGTTCAGTGAAAGAGAGGAC,1.66,1.03,1.2,1.13,0.731,1.4,0.448,2.39
TAGCCTAGGTCAGATCGGGCCAGTATACGCTATA,2.17,2.61,3.1,-0.634,1.44,4.09,0.0638,-0.176
TTACCAAGGTGAGCTGAAGTCGTTGATCCAACTC,-0.14,0.0635,-0.108,-0.671,0.0519,0.821,-0.297,-0.905
CGTCCAGGGTCAGCAGGTCAGTGAAAGCGACGTG,4.51,6.01,5.75,1.59,5.4,3.61,1.32,1.25
TCTTGTAGATCGAAGGTTAAGAAAGCCGAAGCCT,0.0841,0.243,-0.136,0.423,0.859,0.418,-0.559,-0.284
AGAATGAGGTTATTAAGATCAGGGAATTGCGGTC,1.05,1.17,0.93,1.91,1.89,2.18,0.599,0.931
CGTCAAAGTTCAGGGTAACGTAACAGAAAGCAGC,3.13,4.04,4.74,3.74,2.91,2.14,0.495,2.51
ATATGTAGGTTAGCTGGGATCATTCAGACTAGGC,0.428,0.559,0.765,0.0124,0.95,1.95,-0.1,0.36
CCTAGCAGGCAAATCTGGGTCACTCAAGGCTTGA,1.85,1,0.802,0.0934,0.625,2.89,0.513,-0.357
